Data as given in PubChem BioAssay AID1509 (The Scripps Research Institute Molecular Screening Center, 2009).
In all, about 220,000 compounds went through this assay and about 770 (0.35%) were called active. The entries come from a sample that favours actives as a whole. A number with no mark means an inactive call. Rule as the data show it: active = activation above about 11%; inactive = the rest.

Biological target: Sphingosine 1-phosphate receptor 4 (Homo sapiens) (UniProt O95977)
Experiment: activators of human S1P4 receptor – cell-based, primary screen (AID 1509);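 also: 0% = DMSO vehicle and 100% = reference agonist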
Conditions: S1P4-expressing cell line, agonist reporter assay; at 4.98 µM; active compounds read high

Chain of Sphingosine 1-phosphate receptor 4 (Homo sapiens) (O95977 whole entry, looked up): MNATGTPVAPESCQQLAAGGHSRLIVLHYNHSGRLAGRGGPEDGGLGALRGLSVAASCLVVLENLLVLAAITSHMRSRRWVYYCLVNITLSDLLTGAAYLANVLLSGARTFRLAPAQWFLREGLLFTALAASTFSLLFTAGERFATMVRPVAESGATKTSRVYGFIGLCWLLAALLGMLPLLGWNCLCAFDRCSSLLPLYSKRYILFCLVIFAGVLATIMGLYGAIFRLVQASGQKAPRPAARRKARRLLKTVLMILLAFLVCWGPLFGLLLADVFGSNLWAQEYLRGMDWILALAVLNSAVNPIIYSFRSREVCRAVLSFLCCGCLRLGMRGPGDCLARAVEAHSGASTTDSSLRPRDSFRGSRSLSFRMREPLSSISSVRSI

SMILES	activation
COc1ccccc1N1N=C(c2cccs2)CC1c1ccccc1 (configuration not stated)	7.12%
Cc1cc(NC(=O)c2cc(-c3cccs3)on2)nn1Cc1ccc(Cl)cc1	13.1% (active)
Cc1ccc(NC(=O)N2CCSc3ccccc32)cc1	0.59%
CN(Cc1ccccc1)C(=O)COC(=O)c1ccccc1Nc1ccccc1	-0.61%
COC(=O)[C@H](CCSC)NC(=O)Nc1ccc(OC)cc1	0.47%
COc1ccc(NC(=O)CSc2ncnc3[nH]ncc23)cc1	-1.23%
CC(C)c1ccc(NC(=S)NC2CC3C=CC2C3)cc1 (configuration not stated)	-1.16%
O=C(Cn1nnc2ccccc2c1=O)NCc1ccc(Cl)cc1	-1.75%
Cc1ccc(NC(=O)CC2C(=O)N(Cc3ccccc3)C(=S)N2NC(=O)c2cccc(F)c2)c(C)c1 (configuration not stated)	2.02%
CCOc1cnc(-c2c(-c3ccccc3Cl)noc2C)o1	0.62%
CCCC(c1nnnn1C(C)(C)C)N1CCN(Cc2ccccc2)CC1 (configuration not stated)	0.72%
CC(=O)c1cc(C#N)c(N2CC(C)OC(C)C2)nc1C (configuration not stated)	2.12%
CSc1nc2nc3c(c(=O)n2[nH]1)CCC3	-0.27%
COCCn1c(SCc2nnc(-c3ccc(OC)c(OC)c3)o2)nc2sc3c(c2c1=O)CCC3	1.63%
CNC(=O)c1[nH]cnc1C(=O)N[C@@H](CC(C)C)C(=O)OCc1ccccc1	30.9% (active)
COc1ccccc1CNC(=O)CNC(=O)c1cn(-c2ccccc2OC)c(=O)c2ccccc12	16.9% (active)
Cc1ccc(C(=O)NC(=S)Nc2ccccc2C)cc1	1.14%
O=[N+]([O-])c1cccc(Nc2c3ccccc3nc3ccccc23)c1	13.1% (active)
Cc1ccc(Cn2ccc(NC(=O)c3cc(C(C)C)on3)n2)cc1	-0.1%
CCCCc1ccc(S(N)(=O)=O)cc1	-0.75%
CCn1c(CNC(=O)c2ccc(OC)c(OC)c2)nnc1SCC(=O)Nc1ccccc1	21.5% (active)
O=C(CN1C(=O)NC(Cc2ccccc2)(Cc2ccccc2)C1=O)NCC1CCCCC1	-1.64%
O=C(Nc1ccc(NC(=O)c2ccco2)c(Cl)c1)c1cccc([N+](=O)[O-])c1	1.27%
Cc1noc(C)c1COC(=O)Cn1c(C)nc2ccccc21	-0.11%
O=C(NNC(=O)C1C2CCC(C2)C1C(=O)O)c1ccc(Cl)cc1 (configuration not stated)	1.68%
CC(=O)Nc1ccc(S(=O)(=O)N2CCN(c3ccc([N+](=O)[O-])c(NCCN4CCOCC4)c3)CC2)cc1	0.49%
COc1ccc(C2=NN(c3ccccc3)C(c3cccs3)C2)cc1 (configuration not stated)	1.42%
